Assay [1] concerns the target Serine/threonine-protein kinase PAK 6 (Homo sapiens) (UniProt Q9NQU5). The conditions noted are these: at 1 µM.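 Also: values are mean percent inhibition of PAK6 kinase.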
The subject of assay [2] is Tyrosine-protein kinase ABL1 (Homo sapiens), P00519 [E255K]. Particulars: at 0.1 µM.
The test system is the same in assay [3]. Particulars: at 1 µM.
The subject of assay [4] is Tyrosine-protein kinase ABL1 (Homo sapiens), P00519 [H396P]. The conditions noted are these: at 0.1 µM.
Assay [5] has the same test system. Particulars: at 1 µM.
The test system of assay [6] is Tyrosine-protein kinase ABL1 (Homo sapiens), P00519 [M351T]. Particulars: at 0.1 µM.
The test system is the same in assay [7]. Particulars: at 1 µM.
Assay [8] relates to Tyrosine-protein kinase ABL1 (Homo sapiens), P00519 [Q252H]. The conditions noted are these: at 0.1 µM.
Assay [9] shares this test system. The conditions noted are these: at 1 µM.
Assay [10] relates to Tyrosine-protein kinase ABL1 (Homo sapiens), P00519 [T315I]. The conditions noted are these: at 0.1 µM.

By inhibition is commonly meant the relative decrease from the control value, in per cent.

Chain of Serine/threonine-protein kinase PAK 6 (Homo sapiens) (Q9NQU5 whole entry, looked up): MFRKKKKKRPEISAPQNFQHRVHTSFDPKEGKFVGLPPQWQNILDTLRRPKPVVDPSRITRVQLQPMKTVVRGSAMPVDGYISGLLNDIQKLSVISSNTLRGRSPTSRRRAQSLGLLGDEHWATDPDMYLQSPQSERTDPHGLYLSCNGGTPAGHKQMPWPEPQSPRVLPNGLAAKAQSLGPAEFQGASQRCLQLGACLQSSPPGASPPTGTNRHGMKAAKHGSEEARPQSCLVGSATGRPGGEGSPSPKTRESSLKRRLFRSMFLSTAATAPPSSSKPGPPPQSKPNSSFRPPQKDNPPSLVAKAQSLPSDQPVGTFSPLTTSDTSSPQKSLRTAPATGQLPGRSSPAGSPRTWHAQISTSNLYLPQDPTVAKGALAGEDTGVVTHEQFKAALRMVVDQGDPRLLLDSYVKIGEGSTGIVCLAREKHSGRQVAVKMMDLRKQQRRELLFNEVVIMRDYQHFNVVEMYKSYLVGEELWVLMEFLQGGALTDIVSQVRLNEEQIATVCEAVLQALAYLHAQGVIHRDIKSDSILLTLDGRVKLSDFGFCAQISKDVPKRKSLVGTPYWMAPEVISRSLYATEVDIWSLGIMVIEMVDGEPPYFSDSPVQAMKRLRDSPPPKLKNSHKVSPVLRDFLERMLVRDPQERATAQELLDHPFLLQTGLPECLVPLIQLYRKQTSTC

As to `CCn1c(-c2nonc2N)nc2c(C#CC(C)(C)O)nc(O[C@@H](CN)c3ccccc3)cc21`, the inhibition in assay [1] was 67.6%; in assay [2], -0.39%; in assay [3], -0.58%; in [4], -0.59%; in assay [5] it was -0.29%; in assay [6], 0.75%. Besides, the inhibition is 5.14% in [7], -0.46% in [8], 0.03% in [9] and 1.03% in [10].

Regarding `Nc1nonc1-c1nc2cnccc2n1C1CCCCC1`, the inhibition in assay [1] was -4.16%; in assay [2] it was -1.63%; in [3], -0.67%; in [4], -1.2%; in [5] it was -0.69%; in [6], 1.15%. Besides, the inhibition is 3.69% in [7], -2.14% in [8], 1.64% in [9] and -1.05% in [10].

Regarding `CCn1c(-c2nonc2N)nc2c(C#CC(C)(C)O)ncc(OCC3CCNCC3)c21`, the inhibition was 69.3% in assay [1]; -0.11% in assay [2]; 4.95% in [3]; 1.89% in assay [4]; 4.52% in assay [5]; -1.14% in assay [6]. Moreover, the inhibition is 5.41% in [7], 1.06% in assay [8], 3.85% in assay [9] and 0.9% in assay [10].

Regarding `NC(=O)c1sc(-n2cnc3cc(C(F)(F)F)ccc32)cc1OCc1ccccc1Br`, the inhibition in [1] was 0.31%; in assay [2] it was 2.61%; in assay [3] it was 3.23%; in assay [4], 3.11%; in [5], 3.6%; in assay [6] it was 2.27%. The inhibition came out at 2.72% in assay [7], 1.81% in assay [8], 2.64% in [9] and 1.04% in [10].

Take `COc1cc(C=NNc2ncnc3c2cnn3Cc2ccccc2)ccc1O`: the inhibition was -8.83% in assay [1]; 32.5% in [2]; 82.7% in [3]; 52.3% in assay [4]; 90% in assay [5]; 54.1% in assay [6]. The inhibition in assay [7] came out at 89.2%; in [8] it was 57.7%; in assay [9], 92.2%; in assay [10] it was 12.6%.

Take `COc1cc2c(cc1Nc1nc(Nc3ccsc3C(N)=O)c3cc[nH]c3n1)N(C(=O)CN(C)C)CCC2`: the inhibition in assay [1] is 5.48%; in [4], -3.59%; in assay [5], -0.29%; in assay [6], 1.67%; in assay [7], 3.14%; in assay [8], 1.29%. For the same molecule, the inhibition in assay [9] came out at 3.2%; in assay [10], 0.06%.

As for `COc1cccc(COc2cc(-n3cnc4ccccc43)sc2C(N)=O)c1`, the inhibition in [1] is -1.23%; in assay [2], -0.78%; in assay [3], -0.15%; in [4], -1.23%; in assay [5], 3.19%; in assay [6], -1.62%. In addition, the inhibition in [7] is 2.97%; in [8], -0.55%; in [9], 3.14%; in [10] it was -1.92%.

For `CCn1c(-c2nonc2N)nc2c(C#CCN)ncc(OCCCN)c21`, the inhibition is 2.6% in [1]; -4.53% in assay [2]; -4.45% in [3]; -4.29% in [4]; -0.59% in [5]; -1.57% in assay [6]. For the same molecule, the inhibition in assay [7] was 1.28%; in [8] it was -2.52%; in [9], 0.94%; in assay [10], -2.53%.

`NS(=O)(=O)c1ccc(-c2ccc3c(NC(=O)C4CC4)n[nH]c3c2)cc1`: the inhibition is 9.03% in assay [1]; 2.79% in assay [2]; 7.46% in assay [3]; 4.05% in [4]; 17.1% in assay [5]; 3.23% in [6]. The inhibition was 16.9% in assay [7], 6.44% in assay [8], 8.2% in assay [9] and 5.41% in assay [10].

On to `CCn1c(-c2nonc2N)nc2c(C#CC(C)(C)O)ncc(OC[C@@H]3CCCN3)c21`, for which the inhibition in [1] was 58.4%; in assay [2], -0.36%; in [3], -0.79%; in [4], 1.51%; in assay [5], 6.5%; in [6], -0.07%. The inhibition in assay [7] is 1.33%; in assay [8] it was 1.26%; in assay [9] it was -0.4%; in assay [10] it was 0.19%.

In the case of `NS(=O)(=O)c1ccc(N/C=C2\C(=O)Nc3ccc4ncsc4c32)cc1`, the inhibition is -3.07% in assay [1]; 3.53% in assay [2]; 21.2% in assay [3]; 7.89% in assay [4]; 31.5% in assay [5]; 5.55% in assay [6]. Further, the inhibition in [7] was 30.6%; in [8], 9.38%; in assay [9], 38.7%; in [10], 6.29%.

Regarding `Fc1ccc(-c2ncn(C3CCNCC3)c2-c2ccnc(Oc3ccccc3)n2)cc1`, the inhibition in assay [1] is -6.64%; in assay [2], -0.56%; in assay [3], 1.05%; in assay [4], 2.03%; in assay [5], 1.85%; in [6] it was -0.31%. Moreover, the inhibition in assay [7] is -0.15%; in assay [8], 1.55%; in assay [9] it was 2.19%; in assay [10], -0.76%.

For `COc1cccc(-n2ncc3c(N/N=C/c4ccncc4)ncnc32)c1`, the inhibition in assay [1] is -8.53%; in assay [2], 77%; in assay [3], 93.9%; in [4], 82.9%; in assay [5] it was 94.9%; in assay [6], 82.3%. The inhibition worked out at 94% in [7], 87.2% in assay [8], 95.7% in assay [9] and 42.4% in [10].

With `Cc1cc(-c2ccco2)cc(C)c1/C=C/c1cncc(-c2nn[nH]n2)c1`, the inhibition in assay [1] came to 3.04%; in assay [2] it was 0.2%; in [3] it was 2.01%; in assay [4], 1.54%; in assay [5], 4.02%; in assay [6] it was 3.02%. The inhibition in assay [7] was determined as 4.16%; in assay [8] it was 1.99%; in assay [9], 4.16%; in assay [10], 0.41%.

For the origin of these results see ChEMBL document CHEMBL1961873, “Compounds: GSK PKIS; Assays: Nanosyn kinase panel” (2012).
